Records with an inconclusive call do not appear. Values without a mark were called inactive. Active and inactive are the calls of the source. Calls follow the shape of the dose curve; as a rule, active = well fitted inhibition curve with a large enough effect; inconclusive = small, poorly fitted or top-dose-only effect; inactive = flat fitted curve, though single readings scatter.
% is scaled to controls: 0 for no effect and ±100 for the full control effect; potency is read from the fitted curve at half-maximal effect.

In the test the test system is HEK293. Nature of the test: Cytotoxic Profiling of Annotated Libraries Using Quantitative High-Throughput Screening (AID 1296008). Also: nearly all actives have a fitted effect of over 60% in size. The settings on record: Five cell lines viability, CellTiter-Glo ATP luminescence, 48-72 h; max response: active compounds read low. The method, boiled down: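 Cytotoxicity was measured as CellTiter-Glo ATP luminescence, read after 10 min at room temperature. Compound treatment of the cells lasted 48 or 72 hr at 37 degrees Celsius in a qHTS format.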
As to `Cc1c(C(=O)Nc2ccc(N3CC(C)OC(C)C3)nc2)cccc1-c1ccc(OC(F)(F)F)cc1` (stereo not drawn), the Potency is 9.2 µM (active).
Turning to `CCN(CC)CCN(Cc1ccc(-c2ccc(C(F)(F)F)cc2)cc1)C(=O)Cn1c(SCc2ccc(F)cc2)nc(=O)c2c1CCC2`, the Potency is 3.66 µM (active).
Same read-out and setting: to `CC1(C)CC(NC(=O)C(=O)Nc2ccc(Br)cc2)CC(C)(C)N1` belongs 4.11 µM (active); to `Cn1cc(S(=O)(=O)c2ccc(Cl)cc2)c2cccc(N3CCNCC3)c21`, 6.51 µM (active); to `O=C(Nc1ccc(Cl)cc1F)c1ccccc1O`, 16.4 µM (active).
Regarding `O=c1[nH]ccc2cc(OC3CCNCC3)ccc12`, the max response is -16.8%.
Still for that read-out and setting: in the case of `Cc1ncc(CCCN(C)C)cc1Nc1ncc2c(n1)-c1ccc(C(F)(F)F)cc1NC(=S)C2` it was -92.5%.
`O=C(c1ccccc1)c1ccc2nc(NC(=O)c3csc(C4CCN(c5ncnc6ccsc56)CC4)n3)[nH]c2c1`: the Potency was 5.17 µM (active).
Same read-out and setting: to `COc1c(Nc2ncc(Cl)c(N[C@H]3[C@@H](C(N)=O)[C@@H]4C=C[C@H]3C4)n2)ccc2c1CC[C@@H](N1CCOCC1)CC2` belongs 3.66 µM (active).
Same read-out and setting: to `O=C(c1cccc(Cl)c1F)N1CCN(Cc2cccc(Nc3nccs3)n2)CC1` belongs 1.03 µM (active).
The same measure, in the same setting: to `N#Cc1c(Oc2ccc(F)c(NC(=O)Cc3cccc(C(F)(F)F)c3)c2)ccc2nc(NC(=O)C3CC3)sc12` belongs 1.3 µM (active); to `COC(=O)C1(C)c2[nH]c3ccccc3c2CCN1C(=O)CCl` (stereo not drawn), 7.31 µM (active).
`COC(=O)N[C@@H](C)CNc1nccc(-c2cn(C(C)C)nc2-c2cc(Cl)cc(NS(C)(=O)=O)c2F)n1`: the Potency is 11.6 µM (active).
